These results are taken from PubChem BioAssay AID1851 (National Center for Advancing Translational Sciences (NCATS), 2009).

Molecules are shown by their SMILES. Among all 16,000 compounds or so, about 2,600 (16%) were called active. Roughly 20% stayed inconclusive and do not appear here. Calls come from the whole dose curve; as a rule, active = well fitted curve in the direction sought with a large enough effect; inconclusive = small, poorly fitted or top-dose-only effect, or effect the other way; inactive = no such curve, though single readings can be large or run the other way. A selection follows.
% is set by controls: 0 for no effect and ±100 for the full control effect.

In this experiment the target is Cytochrome P450 2D6 (Homo sapiens) (UniProt P10635). Description: Cytochrome panel assay with activity outcomes. The following applies: recombinant CYP, pro-luciferin dealkylation, luminescence, p450-cyp2d6; series mostly up to 57.1 µM.
Cytochrome P450 2D6 (Homo sapiens), sequence (P10635 whole entry, looked up): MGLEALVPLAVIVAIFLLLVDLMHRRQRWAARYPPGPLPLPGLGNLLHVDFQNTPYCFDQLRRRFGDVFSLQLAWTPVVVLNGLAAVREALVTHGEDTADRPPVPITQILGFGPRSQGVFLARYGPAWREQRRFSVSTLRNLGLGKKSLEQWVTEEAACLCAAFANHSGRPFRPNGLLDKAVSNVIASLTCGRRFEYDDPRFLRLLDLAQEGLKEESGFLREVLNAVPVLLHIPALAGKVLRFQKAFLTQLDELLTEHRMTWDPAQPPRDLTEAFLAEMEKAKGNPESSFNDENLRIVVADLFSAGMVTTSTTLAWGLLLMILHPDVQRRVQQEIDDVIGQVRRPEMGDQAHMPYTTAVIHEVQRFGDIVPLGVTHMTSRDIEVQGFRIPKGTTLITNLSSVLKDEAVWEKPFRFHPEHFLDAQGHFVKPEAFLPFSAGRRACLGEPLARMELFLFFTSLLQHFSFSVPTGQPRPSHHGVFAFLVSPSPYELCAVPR
Turning to `N[C@H](C(=O)O)[C@@H]1[C@@H](C(=O)O)C1(F)F`, the AC50 (as a rule, the concentration giving half of the maximal activity seen) is 100 nM (active).

On to `COc1cccc(Nc2ncc3nc(C)c(=O)n(-c4ccccc4)c3n2)c1`, for which the AC50 entry is “inactive”.

Take `COc1ccc(CCN2CC34C=CC(O3)C(C(=O)NCc3ccccc3)C4C2=O)cc1OC` (stereo unspecified): the AC50 entry is “inactive”. For `c1ccc(SCc2nc3ccccc3[nH]2)cc1`, the concentration at half-maximal activity (AC50) was 10000 nM (active). With `c1ccc(-c2nnc(SCc3nc4ccccc4[nH]3)n2Cc2ccco2)cc1`, the AC50 is 6310 nM (active).

In the case of `COc1ccccc1C(=O)NN1C(=O)C2C3C=CC(O3)C2C1=O` (stereo unspecified), the AC50 entry was “inactive”. The same measure, in the same setting: the entry for `Cc1ccc(C2/C(=C(/O)c3ccccc3)C(=O)C(=O)N2CCN2CCOCC2)o1` (stereo unspecified) is “inactive”; for `O=C1C=C(NCCc2cc(Br)c(O)c(Br)c2)C(=O)c2ncccc21` it is 1580 nM (active); for `O=C1c2ccccc2C(=O)N1CCSC(=S)N1CCOCC1` it is “inactive”.

Consider `CCN(CCCc1ccccc1)CCCc1ccccc1`, for which the AC50 was 1000 nM (active). In the case of `CC[C@H](NC(=O)c1c(C)c(-c2ccccc2)nc2ccccc12)c1ccccc1`, the AC50 entry was “inactive”.

Regarding `CN1CCN2c3ncccc3Cc3ccccc3C2C1` (stereo unspecified), the AC50 was 501 nM (active). With `Cc1cccc2cc(=O)[nH]c(C)c12`, the AC50 entry was “inactive”.

For the compound `NC[C@@H]1O[C@H](C23CC4CC(CC(C4)C2)C3)Cc2c1ccc(O)c2O`, the AC50 entry was “inactive”. Turning to `CCCCCC(=O)O[C@H](CC(=O)O)C[N+](C)(C)C`, the AC50 result was “inactive”. As for `Cc1ccc(SC(C)C(=O)NCc2cccnc2)cc1` (stereo unspecified), the AC50 result was “inactive”. As for `CCN(Cc1ccncc1)C(=O)[C@@H](CO)c1ccccc1`, the AC50 entry was “inactive”. As for `CN(C)C(=O)CCc1nc(-c2ccc(C(C)(C)C)cc2)no1`, the AC50 result was “inactive”. Consider `COc1ccccc1CNC(=O)CCCn1c(=O)c2ccccc2n(CC(=O)NC2CCCC2)c1=O`, for which the AC50 result was “inactive”. As to `COc1cccc(CN2CCN(Cc3cc(OC)c(OC)cc3[N+](=O)[O-])CC2)c1`, the half-maximal activity concentration (AC50) is 224 nM (active). Turning to `COc1ccc(CC(=S)N2CCOCC2)cc1OC`, the AC50 result is “inactive”.

Regarding `O=C(O)[C@H](Cc1ccc(O)c([N+](=O)[O-])c1)N1C(=O)c2ccccc2C1=O`, the activity, negative = inhibition is 6.61% [at 11.4 µM] (inactive).

Turning to `Nc1ncnc2c1ncn2C[C@@H](O)C(=O)O`, the activity, negative = inhibition was 10.9% [at 11.4 µM] (inactive). `CCc1c(C(=O)O)[nH]c2ccc(Br)cc12`: the AC50 result is “inactive”. The same measure, in the same setting: the result for `O=S(=O)(O)C1CCNCC1` reads “inactive”; that for `CN(C)c1nc(NCc2ccccc2)nc(N/N=C/c2ccc(Cl)cc2Cl)n1`, “inactive”.

For the compound `CCN(c1ccccc1)c1cc(NC)[n+](C)c(C)n1`, the AC50 is 3980 nM (active). `COC(=O)c1[nH]c2cc(OC)ccc2c1NC(=O)c1nonc1C`: the AC50 result was “inactive”. Turning to `O=c1nc(N2CCCCCC2)nc(N2CCCCCC2)[nH]1`, the AC50 result is “inactive”. Turning to `CCN1CCc2c(sc(NC(=S)NC(=O)c3ccccc3)c2C#N)C1`, the AC50 result was “inactive”. In the case of `COCCn1c(=O)c(-c2cccs2)nc2cncnc21`, the AC50 entry was “inactive”. On the same count and under the same terms, the entry for `O=C(O)CCC/C=C\C[C@@H]1CO[C@H](C(F)(F)F)O[C@@H]1c1ccccc1O` is “inactive”; for `CC(C)(C)C1CCC(OCC(O)CN2CCN(c3ccccc3)CC2)CC1` (stereo unspecified) it is 6310 nM (active); for `COc1ccc(-n2c(=O)c(-c3cccc(C#N)c3)nc3cnc(N4CCNCC4)nc32)cc1` it is “inactive”.

For `COC(=O)Nc1nc2ccc(C(=O)c3cccs3)cc2[nH]1`, the AC50 entry is “inactive”. Consider `O=C(CC(=O)NN=C1CCCC1)NCCc1ccccc1`, for which the AC50 result was “inactive”. For the compound `CCOC(=O)CCCNC(=O)c1cncc(Br)c1`, the AC50 entry is “inactive”. Turning to `COc1ccc(C[C@@H]2C(=O)N[C@H](C)C(=O)N(C)[C@@H]3Cc4ccc(cc4)Oc4cc(ccc4O)C[C@H](C(=O)N[C@@H](C)C(=O)N[C@H](C)C(=O)N2C)N(C)C3=O)cc1`, the activity, negative = inhibition was -5.02% [at 11.4 µM] (inactive). Still for that read-out and setting: the result for `CCOC(=O)N/N=C1/C[C@@H](O)[C@@H](O)[C@@H]2[C@@H]3C(=O)N(c4cccc(Oc5ccccc5)c4)C(=O)[C@H]3CC[C@@H]12` reads 4.14% [at 11.4 µM] (inactive). For the compound `Cc1cccc(N2CC(O)=C(c3nc4ccccc4n3C)C2=N)c1`, the AC50 result was “inactive”. As for `CC12CCC(C(=O)O)(C/C1=N\O)C2(C)C` (stereo unspecified), the AC50 result was “inactive”.

Turning to `[N-]=[N+]=NC[C@@H]1O[C@@H](n2cnc3c(N)ncnc32)[C@@H]2O[C@@H]21`, the activity, negative = inhibition is 3.12% [at 11.4 µM] (inactive).

With `COc1ccc(C2=NOC(C(=O)Nc3ccc(C(C)=O)cc3)C2)cc1OC` (stereo unspecified), the AC50 entry was “inactive”. `CC(C)OC(=O)C(CC(=O)O)N1CCOCC1` (stereo unspecified): the AC50 result is “inactive”. On to `O=C(Nc1cccc(F)c1)/C(=C\c1ccco1)NC(=O)c1cccs1`, for which the AC50 result is “inactive”.

For `O=C(COC(=O)c1cccc(S(=O)(=O)N2CCOCC2)c1)Nc1nc(-c2ccccc2Cl)cs1`, the AC50 result is “inactive”. Regarding `O=C(O)CC[C@]1(C(=O)O)CCC(=O)c2ccccc21`, the activity, negative = inhibition is 10.4% [at 11.4 µM] (inactive).

As for `COc1ccccc1/C=N/NC(=Nc1ccc(C)cc1)c1nc2ccccc2s1`, the AC50 result was “inactive”. `Nc1c(-c2ccccc2)cnn1-c1cccc([N+](=O)[O-])c1`: the AC50 entry was “inactive”. Consider `CCOC(=O)c1c(NC(=O)c2ccc(S(=O)(=O)N3CCOCC3)cc2)sc2c1CCN(C)C2`, for which the AC50 entry was “inactive”. As to `COC(=O)N1CCC2(CCN(Cc3nccs3)CC2)CC1`, the AC50 result is “inactive”. On the same count and under the same terms, the figure for `CCCN1C[C@H](CSC)C[C@H]2c3cccc4[nH]cc(c34)C[C@@H]21` is 100 nM (active); for `COc1cc(NC(=O)c2c(F)cccc2F)nc(OC)n1` it is “inactive”; for `C#CCSc1nncn1C(=O)/C=C/c1ccccc1` it is “inactive”.

For `CN(C1CCCCC1)S(=O)(=O)c1ccc(NC(=S)NC(=O)c2cccs2)cc1`, the AC50 entry was “inactive”. `COC(=O)C/C=C\[C@@H](C)[C@@H](/C=N\O[C@@H](C)c1cn([C@H]2COC[C@H]2O)nn1)NS(=O)(=O)c1ccc(C)cc1`: the activity, negative = inhibition was 5.15% [at 11.4 µM] (inactive).

For the compound `Cn1cc(-c2nc3cnc(Oc4ccccc4)nc3n(C)c2=O)c2ccccc21`, the AC50 entry was “inactive”. Turning to `Cc1nnc(SCC2=C(C(=O)O)N3C(=O)[C@@H](NC(=O)Cn4cnnn4)[C@@H]3SC2)s1`, the AC50 result was “inactive”. As to `Cn1cc(-c2nc3cnc(N4CCOCC4)nc3n(CCC#N)c2=O)c2ccccc21`, the AC50 result is “inactive”. `C#CCCCO/N=C1/C[C@@H](O)[C@@H](O)[C@@H]2[C@H]3C(=O)N(c4ccc(F)cc4F)C(=O)[C@@H]3CC[C@H]12`: the activity, negative = inhibition was -3.2% [at 11.4 µM] (inactive). For the compound `NCCc1nc(-c2nc(C(=O)O)cs2)cs1`, the activity, negative = inhibition is 16.3% [at 11.4 µM] (inactive). In the case of `COc1ccc(S(=O)(=O)N(C)CC(=O)NCc2ccco2)cc1`, the AC50 entry was “inactive”.

With `Cn1c(=O)c2[nH]c(CCCCC(=O)O)nc2n(C)c1=O`, the activity, negative = inhibition is -13.7% [at 11.4 µM] (inactive). As for `CN(C)CCCN1c2ccccc2Sc2cnccc21`, the AC50 is 1580 nM (active). Turning to `CN(CCc1ccc(Cl)c(Cl)c1)C[C@@H](O)COc1ccc(NS(C)(=O)=O)cc1`, the AC50 is 25100 nM (active).

`O=C(O)C1CCC(=O)N(C2CC2)C1c1ccccc1` (stereo unspecified): the AC50 result was “inactive”. Same read-out and setting: the result for `c1ccc(N2CCN(CCCOc3ccc4c(c3)OCO4)CC2)cc1` reads 126 nM (active); that for `CN(C)CCCO[C@H]1[C@H]([C@H](O)CO)O[C@H]2OC(C)(C)O[C@@H]21`, “inactive”; that for `CC12CS(=O)(=O)CC1SC(=S)N2c1ccccn1` (stereo unspecified), “inactive”. On to `O=C(c1ccccc1)N(Cc1ccco1)C1CCS(=O)(=O)C1` (stereo unspecified), for which the AC50 entry is “inactive”.

In the case of `O=C(Oc1c(Br)cc(C(=S)N2CCOCC2)cc1Br)c1ccc(Cl)cc1`, the AC50 entry was “inactive”. With `N#CN(CC(N)=O)c1nc(N2CCCCC2)nc(N2CCCCC2)n1`, the AC50 is 14100 nM (active). Consider `Cc1ccc(CCN2CC(C(=O)NCCN3CCOCC3)CC2=O)cc1` (stereo unspecified), for which the AC50 entry was “inactive”.

In the case of `Fc1ccc(-c2cnc(-c3cccs3)o2)cc1`, the AC50 is 28200 nM (active). `C=CCn1c(SCC(=O)N2CC(=O)Nc3ccccc32)nc2scc(-c3ccccc3)c2c1=O`: the AC50 entry is “inactive”.

For the compound `C[C@@H]1[C@H]2CC[C@@H]3[C@@H]4CC=C5C[C@@H](N(C)C)CC[C@]5(C)[C@@H]4CC[C@@]32CN1C`, the AC50 entry was “inactive”.

Consider `Clc1ccc(CN2CCCN(Cc3ccc(Cl)cc3)C2c2cc3ccccc3c3ccccc23)cc1`, for which the AC50 was 200 nM (active).

For `CNc1oc(-c2cccs2)nc1C#N`, the AC50 result was “inactive”. On the same count and under the same terms, the result for `Nc1ccc(S(=O)(=O)Nc2cnc3ccccc3n2)cc1` reads “inactive”; that for `COC(=O)c1sc2ncccc2c1OCc1c(Cl)cccc1Cl`, “inactive”. Take `CCOC(=O)c1c(C)nc2c(c1-c1ccc(OC)cc1)C(=O)CC(C)(C)C2`: the AC50 entry is “inactive”. Regarding `Nc1cc(C(=O)O)[nH]c(=O)n1`, the activity, negative = inhibition is 6.45% [at 11.4 µM] (inactive). As to `Cc1cc(C2C(C#N)=C(N)OC3=C2C(=O)CC(C)(C)C3)c(C)s1` (stereo unspecified), the AC50 entry was “inactive”. The same measure, in the same setting: the figure for `CCCCCCCCCCCC1=C(O)C(=O)C=C(O)C1=O` is 2000 nM (active). Regarding `c1cncc(CNc2ccnc(-c3ccc4c(c3)OCO4)n2)c1`, the AC50 was 10000 nM (active). As to `O=C(N/C(=C/c1ccco1)C(=O)N1CCCCCC1)c1cccs1`, the AC50 result is “inactive”. In the case of `O=C(Nc1ccc2c(c1)nc1n2CCN(C2CCCCC2)C1)NC1CCCCC1`, the AC50 is 12600 nM (active). For `CCOc1ccc(N2C(=O)C3C4C=CC(CC4)C3C2=O)c([N+](=O)[O-])c1` (stereo unspecified), the AC50 is 11200 nM (active). For the compound `C[C@]12C=CC(=O)C=C1CC[C@@H]1[C@H]3C[C@@H](O)[C@](O)(C(=O)CO)[C@@]3(C)C[C@H](O)[C@]12F`, the activity, negative = inhibition was 4.42% [at 25.6 µM] (inactive).

`O=C(CSc1nc(-c2ccccc2)nc2ccccc12)Nc1nccs1`: the AC50 result was “inactive”. With `Cc1cccc(N(C)S(=O)(=O)c2ccc3[nH]c(=O)c(=O)[nH]c3c2)c1`, the AC50 entry was “inactive”. For `O=C(Nc1ccccc1)c1cc(-n2cnnc2)ccc1Cl`, the AC50 entry is “inactive”. As for `CC(NC(=O)CSc1nc(=O)cc(N)n1CCc1ccccc1)c1ccccc1` (stereo unspecified), the AC50 entry is “inactive”. In the case of `Cc1ccc(C)n1CCN1CCN(CC(=O)Nc2cc(C(F)(F)F)ccc2Cl)CC1`, the AC50 is 11200 nM (active). On to `CCc1cc(C(=O)NNC(=S)NCC2CCCO2)cs1` (stereo unspecified), for which the AC50 entry is “inactive”.

As for `CCNc1ncc2nc(-c3ccccc3)c(=O)n(Cc3cccs3)c2n1`, the AC50 entry was “inactive”. As for `COc1ccccc1-c1nccc(NC2CCNCC2)n1`, the AC50 result is “inactive”. In the case of `Brc1ccc(-c2nnc(-c3ccccc3)c(N3CCSCC3)n2)cc1`, the AC50 result was “inactive”. `Cc1cnc(CNc2ncncc2-c2c(C)noc2C)cn1`: the AC50 result was “inactive”. Regarding `O=C(Nc1cccnc1)c1ccc2snnc2c1`, the AC50 is 15800 nM (active). As to `O=C(Nc1cccc(NC(=O)N2CCN(c3ccccc3)CC2)c1)N1CCN(c2ccccc2)CC1`, the AC50 entry is “inactive”.
